Here are results for 38 molecules from PubChem BioAssay AID1508621 (National Center for Advancing Translational Sciences (NCATS), 2021).

Results filed as inconclusive are left out. Values without a mark were called inactive. Activity calls are given as the source filed them. The call rests on the fitted dose curve; in most records, active means well fitted inhibition curve with a large enough effect; inconclusive means small, poorly fitted or top-dose-only effect; inactive means no such curve, though single readings can be large or run the other way.
Potency means the concentration at half of the fitted maximal effect.

The assay is described as follows: Confirmatory qHTS for Identification of Small Molecule Inhibitors of Huntingtin Promoter Activity. Further: nearly all actives have a fitted effect of over 65% in size. The conditions noted are these: HEK293 HTT promoter firefly luciferase reporter, 24 h; series mostly up to 57.5 µM; activity change, negative = inhibition: at the top concentration. The method in brief: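 Activity normalized between vehicle control (0%) and zero RLU (-100%) from firefly luminescence (Dual-Glo). Compounds, up to 57.5 uM final, incubated 24 h at 37C on HEK293 reporter cells plated 24 h earlier.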
In general terms: Quantitative high-throughput screening tests each substance at several concentrations.
Consider `COc1ccc(-c2nc(CSCC(=O)N3CCN(c4cc(Cl)ccc4C)CC3)c(C)o2)cc1`, for which the Potency is 9.53 µM (active).
`CC1CCN(C(=O)CN2c3ccc(Br)cc3-c3ccccc3S2(=O)=O)CC1`: the “activity change, negative = inhibition” value was 26%.
In the case of `Cc1ccc(C)c(-n2nnc(C(=O)Nc3ccc(Br)cc3)c2C)c1`, the “activity change, negative = inhibition” value was -18.6%.
As to `CCOc1ccccc1NC(=O)C(=O)c1cc(C)n(-c2ccc(F)cc2)c1C`, the “activity change, negative = inhibition” value is 37.3%.
On to `CN(C)c1ccc(C(=C2C=CC(=[N+](C)C)C=C2)c2ccc(N(C)C)cc2)cc1`, for which the Potency is 3.01 µM (active).
Consider `Cc1ccc(CN2CCSc3ccc(C(=O)NCC(C)c4ccccc4)cc32)cc1` (stereo not drawn), for which the “activity change, negative = inhibition” value was -1.43%.
`Cc1ccc(N2C(=O)C(CC(=O)Nc3ccccc3)N(CCC3=CCCCC3)C2=O)cc1` (stereo not drawn): the “activity change, negative = inhibition” value was -1.96%.
Take `Cc1cccc(CSc2cn(CC(=O)N3CCOCC3)c3ccccc23)c1`: the “activity change, negative = inhibition” value was 46.6%.
On the same count and under the same terms, with `O=c1c(-c2ccc(O)cc2)coc2cc(O)ccc12` the figure was 50.9%; with `O=C(CN1c2ccc(Br)cc2-c2ccccc2S1(=O)=O)N1CCCCC1`, 28.6%.
Turning to `CC(=O)N1CCc2c(sc(NC(=O)CSc3ccccc3)c2-c2nc3ccccc3s2)C1`, the Potency was 26.9 µM (active).
As to `CCOc1ccc(C(=O)NCc2ccc3c(c2)CCN3C(=O)c2ccccc2)cc1`, the “activity change, negative = inhibition” value was -16.2%.
As to `Cc1cccc(NC(=O)c2c(NC(=O)C(F)(F)F)sc3c2CCCCC3)c1`, the Potency is 2.39 µM (active).
As for `CCN(C(=O)CSc1nc(-c2ccccc2)no1)c1cccc(C)c1`, the “activity change, negative = inhibition” value is -7.08%.
Regarding `Cc1nc(Nc2n[nH]c3c2CN(C(=O)N[C@H](CN(C)C)c2ccccc2)C3(C)C)c2sccc2n1`, the “activity change, negative = inhibition” value was -21.1%.
As to `Cc1ccc(C)c(N2CCN(C(=O)C3CCN(c4nc(-c5ccc(C(C)C)cc5)no4)CC3)CC2)c1`, the Potency is 0.239 µM (active).
`Cc1ccc(S(=O)(=O)Nc2cccc(-c3ccc(N4CCCCC4)nn3)c2)s1`: the “activity change, negative = inhibition” value was -21.3%.
Regarding `CC(C)Oc1ccc(C(=O)N(Cc2ccco2)c2ccccn2)cc1`, the “activity change, negative = inhibition” value is 52.2%.
In the case of `CC(C)c1ccc(Cc2cnc(NC(=O)c3ccc4c(c3)CC(c3ccccc3)OC4=O)s2)cc1` (stereo not drawn), the Potency was 3.79 µM (active).
On to `COc1ccc(Cn2c(CO)cnc2SCc2ccc(F)cc2)cc1`, for which the “activity change, negative = inhibition” value is -8.93%.
As to `CCCN(c1ccccc1CC)S(=O)(=O)c1ccc2c(c1)CC(C)N2C(=O)C1CC1` (stereo not drawn), the Potency was 13.5 µM (active).
As for `N#CCNC(=O)c1ccc(-c2ccnc(Nc3ccc(N4CCOCC4)cc3)n2)cc1`, the “activity change, negative = inhibition” value was -12.3%.
Same read-out and setting: for `COc1cccc(CNC(=O)c2ccc3nc(N4CCCCC4)sc3c2)c1OC` the value was -26.3%.
Turning to `COc1ccccc1C1CC(=O)NC(C)=C1C(=O)OC1CCCCCC1` (stereo not drawn), the “activity change, negative = inhibition” value is -27.3%.
With `O=C(Cc1ccccc1)Nc1cccc(-c2cn3cccnc3n2)c1`, the “activity change, negative = inhibition” value is 42.3%.
Consider `CCOC(=O)c1ccc(N2C(=O)c3[nH]nc(-c4ccccc4)c3C2c2cccs2)cc1` (stereo not drawn), for which the Potency was 13.5 µM (active).
Consider `Cc1ccccc1NC(=O)c1c(NC(=O)C(F)(F)F)sc2c1CCCCC2`, for which the Potency is 0.849 µM (active).
As for `CCc1ccc(-n2c(SCC(=O)NC(C)CC)nc3n[nH]c(C)c3c2=N)cc1` (stereo not drawn), the “activity change, negative = inhibition” value was -17.2%.
Turning to `CCOc1ccc(C(=O)N(Cc2cc(OC)c(OC)c(OC)c2)c2ccccn2)cc1`, the “activity change, negative = inhibition” value was -18.3%.
In the case of `COc1ccc(-c2ccc3ncc4c(c3c2)n(-c2ccc(N3CCNCC3)c(C(F)(F)F)c2)c(=O)n4C)cn1`, the “activity change, negative = inhibition” value was -2.51%.
Turning to `CC(=O)c1cccc(NS(=O)(=O)c2cccc(S(=O)(=O)c3ccc(Br)cc3)c2)c1`, the Potency was 26.9 µM (active).
As to `CN[C@H]1[C@@H](O)[C@@H]2O[C@@H]3O[C@H](C)CC(=O)[C@]3(O)O[C@@H]2[C@@H](NC)[C@H]1O`, the “activity change, negative = inhibition” value is -9.55%.
In the case of `CCCCN1CC(c2nc3ccccc3n2CCCCOc2ccc(C)c(C)c2)CC1=O` (stereo not drawn), the Potency is 19 µM (active).
For `COc1cccc(N2CCN(C(=O)c3cccc(-n4c(C)nc5cccnc54)c3)CC2)c1`, the Potency is 23.9 µM (active).
Take `COc1cc(OC)c(OC)cc1/C=C/c1nc2cc3ccccc3cc2c(=O)n1-c1ccc(F)c(Cl)c1`: the “activity change, negative = inhibition” value was -22.1%.
On to `CCOc1ccc(S(=O)(=O)N(C(C)=O)c2ccc3oc(C)c(C(=O)OC)c3c2)cc1`, for which the Potency is 4.78 µM (active).
For `Cc1cc(SCC(=O)Nc2nsc(-c3ccc(C(C)(C)C)cc3)n2)nc2ccccc12`, the “activity change, negative = inhibition” value was 1.92%.
With `Cc1ccc(C)c(OCCCC(C)(C)C(=O)O)c1`, the “activity change, negative = inhibition” value was -5.05%.
